Data published in PubChem BioAssay AID1946 (Johns Hopkins Ion Channel Center, 2009).
Screen size: about 2,400 compounds; about 180 (7.5%) were called active. Many of the other results were omitted from the sample, so actives are more common in it than they were. Values without a mark were called inactive.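 Rule for the calls: active = readout below zero, meaning a drop past 3 SD under the dofetilide-free negative control mean; inactive = the rest.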

The molecules below were run against Potassium voltage-gated channel subfamily KQT member 2 (Rattus norvegicus) (UniProt O88943) (assay: KCNQ2 blockade in CHO cells – cell-based, FluxOR thallium flux, counter-screen for hERG block protector project, confirmation (AID 1946)). Conditions: FluxOR thallium flux fluorescence, at 10 µM, stronger effect = lower value, zero marks the 3-SD hit cutoff.
Sequence of Potassium voltage-gated channel subfamily KQT member 2 (Rattus norvegicus) (O88943 whole entry, looked up): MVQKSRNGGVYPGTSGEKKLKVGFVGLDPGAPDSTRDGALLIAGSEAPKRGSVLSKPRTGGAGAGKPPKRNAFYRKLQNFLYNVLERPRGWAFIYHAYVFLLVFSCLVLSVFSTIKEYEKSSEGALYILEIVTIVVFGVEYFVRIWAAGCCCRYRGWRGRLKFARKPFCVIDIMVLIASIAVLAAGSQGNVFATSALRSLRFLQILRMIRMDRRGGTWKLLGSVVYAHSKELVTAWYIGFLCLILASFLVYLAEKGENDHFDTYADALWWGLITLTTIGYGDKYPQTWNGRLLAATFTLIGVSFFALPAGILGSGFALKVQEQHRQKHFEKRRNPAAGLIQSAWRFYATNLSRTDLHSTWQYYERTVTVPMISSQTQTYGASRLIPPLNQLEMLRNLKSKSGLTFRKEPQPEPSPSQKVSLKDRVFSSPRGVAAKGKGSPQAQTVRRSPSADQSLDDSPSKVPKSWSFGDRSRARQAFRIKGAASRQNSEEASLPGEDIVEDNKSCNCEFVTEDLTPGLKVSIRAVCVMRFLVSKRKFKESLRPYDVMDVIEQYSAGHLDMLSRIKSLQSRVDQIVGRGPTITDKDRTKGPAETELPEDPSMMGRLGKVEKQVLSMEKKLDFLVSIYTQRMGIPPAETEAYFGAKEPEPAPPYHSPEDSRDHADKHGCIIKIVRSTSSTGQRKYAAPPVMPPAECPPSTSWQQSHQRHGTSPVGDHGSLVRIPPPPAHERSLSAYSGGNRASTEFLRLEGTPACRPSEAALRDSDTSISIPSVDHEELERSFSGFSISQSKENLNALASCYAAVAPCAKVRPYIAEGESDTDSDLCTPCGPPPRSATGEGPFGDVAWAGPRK
In the case of `CCOc1ccc(CCNC(=O)Nc2ccccc2C)cc1OCC`, the activity change vs negative control is reported as 13.5%. For `CCOc1ccccc1NC(=S)NC(=O)c1ccco1`, the activity change vs negative control was 21.9%. With `Cc1ccc(S(=O)(=O)N2CCOCC2)cc1NC(=O)COC(=O)c1cccnc1Cl` the activity change vs negative control was -1.4% (active). In the case of `CC(C)(C)c1cc(C(=O)NNC(=O)c2ccc(Cl)cc2)no1`, the activity change vs negative control is reported as 53.5%. For `COc1ccc(CC(=O)Nc2ccc(-c3noc(-c4ccccc4OC)n3)cc2)cc1`, the activity change vs negative control was 7%. `Cc1ccc(S(=O)(=O)NC(=S)NC2CCCCC2)cc1` showed an activity change vs negative control of 19.8%. With `N/C(=N\OS(=O)(=O)c1cccc([N+](=O)[O-])c1)c1ccncc1` the activity change vs negative control was 29.1%. `CCn1c(SCC(=O)NC(=O)NCc2ccco2)nc2sc(C)c(C)c2c1=O` was tested, and the activity change vs negative control was 43.3%. `COc1ccc(C(=O)CC(=O)C(=O)Nc2ccccc2Cl)cc1` gave an activity change vs negative control of 73.9%. `Cc1ccc(-n2ncc3c(SCC(=O)NNC(=O)c4ccco4)ncnc32)cc1` was tested, and the activity change vs negative control was 35.7%. In the case of `COc1ccc(C(=O)NNC(=O)C(=O)NC2CCCCC2)cc1`, the activity change vs negative control is reported as 20.2%. `O=C(NC(=S)N(CCc1ccccc1)CCc1ccccc1)c1ccco1` was tested, and the activity change vs negative control was 67.4%. With `CCOC(=O)C(=CNc1cc(C)ccn1)C(=O)OCC` the activity change vs negative control was 18.2%. For `Cc1ccc(NC(=O)CCc2nc3sc4c(c3c(=O)[nH]2)CCCC4)c(Br)c1`, the activity change vs negative control was -0.3% (active). With `Cc1ccc(OC(=O)c2sc3ncn(C)c(=O)c3c2C)cc1` the activity change vs negative control was -1.4% (active). `O=C(CN1CCN(Cc2ccccc2)CC1)NCc1ccccc1Cl` gave an activity change vs negative control of 17.7%. `Cc1ccc(Cn2nnc3c(=O)n(CC(=O)N4CCCc5ccccc54)cnc32)cc1` showed an activity change vs negative control of 13%. With `Cc1ccc(C(=O)c2ccccc2C(=O)O)c(O)c1` the activity change vs negative control was 6.4%. `CNC(=S)Nc1sc2c(c1C(=O)OC)CCC2` was tested, and the activity change vs negative control was 31.9%. `CON/C=N/C(=S)Nc1ncc(C(F)(F)F)cc1Cl` showed an activity change vs negative control of 51.1%. With `O=C(NC(=S)Nc1ccccc1N1CCCC1)c1ccc([N+](=O)[O-])cc1` the activity change vs negative control was 21.1%. For `Cc1ccc(/C=N/Nc2ccc(C(=O)O)cc2)o1`, the activity change vs negative control was 5.5%. For `CCn1c(=S)[nH]c2sc3c(c2c1=O)CCCCC3`, the activity change vs negative control was 126%. `Cc1cc(=O)oc2cc(OCC(=O)OCC(=O)NC(C)C)ccc12` gave an activity change vs negative control of 12.7%. For `Oc1c(Br)cc(Br)cc1CNc1cccc2cccnc12`, the activity change vs negative control was -1.8% (active). Work on `COc1ccc(C(=O)Nc2ccccc2C(=O)O)cc1Cl` yielded an activity change vs negative control of 19.2%. For `c1ccc(Cn2ncc3c(N4CCN(C(c5ccccc5)c5ccccc5)CC4)ncnc32)cc1`, the activity change vs negative control was -7.5% (active). In the case of `Cc1cccc(N2C(=O)C(O)=C(C(=O)c3cccs3)C2c2cccc(Oc3ccccc3)c2)n1` (stereo not drawn), the activity change vs negative control is reported as 11.3%. `CC(NC(=O)c1ccc(F)cc1)c1ccc2c(c1)CCCC2` (stereo not drawn) gave an activity change vs negative control of 55.5%. With `COc1cccc(NC(=O)c2nn(-c3ccc(OC)cc3OC)c(=O)c3ccccc23)c1` the activity change vs negative control was 15.7%. `CCOC(=O)c1c(NC(=O)CN2CCN(C(=O)c3ccco3)CC2)sc2c1CCCC2` was tested, and the activity change vs negative control was 39%. Molecule `Fc1cccc2sc(Nc3nnc(-c4ccccc4)o3)nc12` has an activity change vs negative control of 109%. For `Nn1c(SCC(=O)Nc2ccc(F)cc2)nnc1C1CCCCC1`, the activity change vs negative control was -0.5% (active). In the case of `O=C(NC(=S)Nc1cccnc1)c1cc2ccccc2o1`, the activity change vs negative control is reported as 31.9%. `COc1ccc(C(=O)CC(=O)C(=O)Nc2ccc(C)cc2Cl)cc1` gave an activity change vs negative control of 39.7%. `COc1cccc(OC)c1C(=O)NC(=S)N1CCN(c2ccc(C(F)(F)F)cc2[N+](=O)[O-])CC1` was tested, and the activity change vs negative control was -6% (active). `Cn1c(=O)c(Sc2ccccc2)c(O)c2ccccc21` gave an activity change vs negative control of 23.4%. `Cn1c(O)c(N=NC(=S)Nc2ccccc2F)c2cc(S(=O)(=O)N3CCOCC3)ccc21` showed an activity change vs negative control of 4%. For `O=C(CSc1ncnc2c1cnn2-c1ccc(Cl)cc1)NCc1ccc2c(c1)OCO2`, the activity change vs negative control was 12%. `Cc1nn(-c2ccccc2)c(Cl)c1/C=C1\SC(=S)NC1=O` was tested, and the activity change vs negative control was 81.9%. With `Cc1cc(C)cc(-n2ncc3c2CCCC3NC(=O)c2csnn2)c1` (stereo not drawn) the activity change vs negative control was -0.8% (active). `COc1ccccc1C(=O)NNC(=O)C(=O)NC1CCCCC1` showed an activity change vs negative control of 71.2%. With `CS(=O)(=O)N(CCc1ccccc1)CC(=O)N1CCN(c2ccc(F)cc2)CC1` the activity change vs negative control was 1.7%. With `CCOc1ccc(C(C)NC(=S)NC2CCCCC2)cc1` (stereo not drawn) the activity change vs negative control was 40.9%. In the case of `Cc1ccc(C(=O)N2CCN(c3ccccc3)CC2)cc1S(=O)(=O)N1CCCC1`, the activity change vs negative control is reported as 29.7%. `CN(C(=S)NC(=O)c1ccc(Cl)cc1)C1CCCCC1` gave an activity change vs negative control of 26.3%. For `CC(C)(C)c1ccc(/C=C/C(=O)N2CCCCC2)cc1`, the activity change vs negative control was 32.8%. With `COc1ccccc1C(=O)COC(=O)c1ccc(-n2cnnn2)cc1` the activity change vs negative control was -0.2% (active). Work on `Cc1cccc(N2CCN(C(=O)Cc3c(C(=O)O)[nH]c4ccc(Cl)cc34)CC2)c1C` yielded an activity change vs negative control of 38.6%. With `O=C1CC(C(=O)N2CCOCC2)C2(CCCCC2)O1` (stereo not drawn) the activity change vs negative control was -1% (active). With `COc1cc(NC(=O)CCCOc2ccc(Cl)cc2Cl)c(C(=O)O)cc1OC` the activity change vs negative control was 4.3%. `CCOC(=O)NC(=S)Nc1ccc(C(C)(C)C)cc1Br` showed an activity change vs negative control of 16.6%. With `CCN(CC)CCCN1C(=O)c2oc3ccccc3c(=O)c2C1c1cccs1` (stereo not drawn) the activity change vs negative control was 44.2%. Work on `c1ccc(-c2csc(Nc3ccc4c(c3)OCCO4)n2)cc1` yielded an activity change vs negative control of 1.2%. `COc1cc(C(=O)Nc2ccc(O)cc2C(=O)O)ccc1OC(C)=O` was tested, and the activity change vs negative control was 3.8%. `COC(=O)c1ccc(NC(=S)NC(=O)c2cc(-c3ccccc3)nc3ccccc23)cc1` gave an activity change vs negative control of 28.9%. With `CCCn1c(=S)[nH]c2sc3c(c2c1=O)CCCC3` the activity change vs negative control was 95%. With `CC1CCCN(C(=O)COC(=O)c2cc(-c3cccs3)nn2-c2ccccc2)C1` (stereo not drawn) the activity change vs negative control was -2.5% (active). For `O=C(Cn1nnc(-c2cccc(C(F)(F)F)c2)n1)N1CCCCCC1`, the activity change vs negative control was 44.7%. For `O=C(Nn1c(O)c(C=C2N=c3ccccc3=N2)sc1=S)c1cccc(Cl)c1`, the activity change vs negative control was 6.4%. Molecule `Cc1cccc(N=Cc2cc(Br)cc(Cl)c2O)c1` has an activity change vs negative control of 61.7%. For `CCOc1ccc(C(=O)NC(=S)N(Cc2ccccc2)Cc2ccccc2)cc1`, the activity change vs negative control was 15.8%. With `CC(C)Cn1c(=S)[nH]c2cc(Cl)ccc21` the activity change vs negative control was 21%. `CCc1nnc(NC(=O)CSc2nc(-c3ccccc3)cc(-c3ccc(OC)cc3)c2C#N)s1` was tested, and the activity change vs negative control was 5.3%. Molecule `N#Cc1c(NC(=O)c2cc(-n3cnnc3)ccc2Cl)sc2c1CCCC2` has an activity change vs negative control of 13%. `CC(C)(C)c1ccc(C(=O)CC(=O)c2cc(Cl)ccc2O)cc1` gave an activity change vs negative control of 9.8%. With `CCOc1ccc(C(=O)N/N=C/c2cc([N+](=O)[O-])cs2)cc1` the activity change vs negative control was 5.6%. For `CC(NC(=O)c1ccc(Br)cc1)c1ccc2c(c1)CCCC2` (stereo not drawn), the activity change vs negative control was 62.8%. `CNC(=O)CSc1nnc(-c2ccco2)n1-c1ccc(C)cc1` was tested, and the activity change vs negative control was -1.9% (active). In the case of `C/C(=N\NC(=O)CSc1nc2ccccc2o1)c1ccc(O)cc1`, the activity change vs negative control is reported as -1.7% (active). `COc1ccc(C(=O)O)cc1S(=O)(=O)Nc1cccc(C(F)(F)F)c1` showed an activity change vs negative control of 8%. In the case of `O=C(NCc1cccnc1)c1ccc(NS(=O)(=O)c2ccc(F)cc2)cc1`, the activity change vs negative control is reported as 17%. Work on `COc1ccc(-n2ncc3c2CC(C)(C)CC3NC(=O)c2cn[nH]c2)cc1` (stereo not drawn) yielded an activity change vs negative control of 0.2%. Work on `Cc1oc(-c2cccs2)nc1CN1CCC(C(=O)N2CCCC2)CC1` yielded an activity change vs negative control of 12.1%. `Cc1cc(C)nc(NS(=O)(=O)c2ccc(NC(=O)Cc3ccccc3)cc2)n1` gave an activity change vs negative control of 12.6%. `S=c1[nH]nc(-c2n[nH]c3c2CCC3)n1/N=C/C=C/c1ccccc1` was tested, and the activity change vs negative control was -4.8% (active). `COC(=O)CCn1[nH]c(=O)c2ccccc2c1=O` was tested, and the activity change vs negative control was 15.6%. In the case of `C=CCn1c(O)c(N=NC(=S)Nc2ccc(OC)cc2)c2ccccc21`, the activity change vs negative control is reported as 39.5%. In the case of `Cc1c(C(=O)NNC(=O)c2ccncc2)oc2ccc(Br)cc12`, the activity change vs negative control is reported as -1.5% (active). In the case of `O=C(NC(=S)N1CCN(c2ccc(C(F)(F)F)cc2[N+](=O)[O-])CC1)c1cccs1`, the activity change vs negative control is reported as 30.1%. In the case of `COc1cc(C2C(C#N)=C(N)Oc3c2ccc2ccccc32)ccc1OCC(=O)Nc1ccc(C)cc1` (stereo not drawn), the activity change vs negative control is reported as -0.6% (active). In the case of `COc1cccc(CN(C)CC2CCCN(CCc3ccc(Cl)cc3)C2)c1OC` (stereo not drawn), the activity change vs negative control is reported as -3.8% (active). Molecule `Cc1ccccc1NC(=O)C(=O)NNC(=O)COc1ccc2ccccc2c1` has an activity change vs negative control of 48.1%. In the case of `O=C(COc1ccc2ccccc2c1)NNC(=O)C(=O)Nc1ccccc1`, the activity change vs negative control is reported as 61.8%. `COc1ccccc1-n1cnc2sc(C)c(C)c2c1=O` gave an activity change vs negative control of 11.8%. For `C=CCn1c(O)c(N=NC(=S)Nc2ccccc2F)c2cc(S(=O)(=O)N3CCOCC3)ccc21`, the activity change vs negative control was -2.3% (active). `CCOC(=O)c1c(-c2ccccc2)csc1NC(=S)NC` gave an activity change vs negative control of 42%. In the case of `CCOC(=O)C1CCN(S(=O)(=O)c2cccc3nonc23)CC1`, the activity change vs negative control is reported as 20.3%. `Cc1ccc(NC(=O)CN2C(=O)S/C(=C/c3ccc(-c4cc(C(=O)O)ccc4C)o3)C2=O)cc1C` gave an activity change vs negative control of 4.8%. Molecule `O=C(NC(=S)N1CCc2ccccc21)c1ccc(Br)o1` has an activity change vs negative control of 41%. For `CC1c2nc3ccccc3n2C(CC(=O)NCCCN2CCOCC2)C(=O)N1Cc1ccccc1` (stereo not drawn), the activity change vs negative control was 12%. Work on `S=c1[nH]c2ccc(Cl)cc2s1` yielded an activity change vs negative control of 115%. For `COc1cc(/C=C2/OC(=O)c3cc([N+](=O)[O-])ccc32)cc(OC)c1OC`, the activity change vs negative control was -0.9% (active). `C=CCSc1nc2sc3c(c2c(=O)n1CC)CCc1ccccc1-3` was tested, and the activity change vs negative control was 35%. In the case of `Oc1c(Cl)cc(Cl)cc1C=Nc1ccc(Br)cc1`, the activity change vs negative control is reported as 60.6%. `CCOC(=O)C(=CNc1ccc(N2CCOCC2)cc1)C(=O)OCC` gave an activity change vs negative control of 29.7%. With `COCCCNC(=O)CCc1nnc(Cc2ccc(-c3ccccc3)cc2)o1` the activity change vs negative control was 26.3%. With `CC(=O)c1cccc(NC(=O)NCc2cccs2)c1` the activity change vs negative control was 8.1%.
